High-throughput results: PubChem, The Scripps Research Institute Molecular Screening Center
DAX1 inh-1 – inhibits human nuclear receptor DAX1; HEK293 Gal4-DAX1 luciferase reporter, luminescence; hit rate 0.99% among 340,000; inhibition, % at 6.75 µM; P51843; AID 504766;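 active = inhibition above the mean over all tested compounds plus 3 SD, cut at about 4.2% in these data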;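 note: inhibition shows as a rise in luminescence from relieved DAX1 repression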
SMARCA2 act – increases SMARCA2 function in MMTV reporter cells | MG213 cells, MMTV-luciferase reporter, dexamethasone, overnight | activation, % at 9.1 µM | hit rate 1% among 370,000 | AID 652017; in the data active = activation above about 7.8%
DAX1 inh-2 – inhibitors of DAX1 repression of SF-1 activated StAR promoter; HEK293T StAR-luciferase reporter, SF-1/DAX-1 repression relief; inhibition, % at 6.8 µM; hit rate 1.1% among 370,000; AID 652010;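 active = inhibition above the mean over all tested compounds plus 3 SD, cut at about 3.6% in these data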;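 note: higher inhibition means more luminescence from relief of DAX-1 repression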
hgDAF-12 ag – activates the H. glycines DAF-12 receptor ligand-binding domain; HEK293 GAL4-hgDAF12 UAS-luciferase reporter, agonist luminescence; normalized to butyrate control; activation, % at 6.8 µM; hit rate 1.8% among 370,000;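 active = activation above a cutoff set at the mean of all screened compounds plus 3 SD, cut at about 10% in these data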
hcDAF-12 act – activators of H. contortus DAF-12 nuclear receptor; HEK293 hcDAF-12 lit1-tk-luc reporter, luminescence; 0% DMSO, 100% Δ7-dafachronic acid; activation, % at 6.8 µM; hit rate 1.4% among 370,000; AID 652067;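 active = activation above the mean of all tested compounds plus 3 SD, cut at about 5.5% in these data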
ssDAF-12 act – activates DAF-12 receptor from parasite S. stercoralis; AID 652126; activation, % at 6.8 µM; HEK293 ssDAF-12/GRIP1 lit1-tk-luc reporter, luminescence; % of 3 µM dafachronic acid response; hit rate 1% among 370,000;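 active = activation above the mean over all tested compounds plus 3 SD, cut at about 0.9% in these data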
LXRb hcDAF ctr – counter-screen for hcDAF-12 agonists: agonists of human LXR-beta; shares compounds with hcDAF-12 act; HEK293 Gal4-LXR tk-luc reporter, luminescence, 24 h; normalized: DMSO 0%, positive control 100%; activation, % at 6.8 µM; 3,400 tested, under 10 active;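 active = mean percent activation of the reporter above a cutoff set as the average over tested compounds plus their standard deviation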
Target sequence (P55055 whole entry, looked up, the tested form may be a part): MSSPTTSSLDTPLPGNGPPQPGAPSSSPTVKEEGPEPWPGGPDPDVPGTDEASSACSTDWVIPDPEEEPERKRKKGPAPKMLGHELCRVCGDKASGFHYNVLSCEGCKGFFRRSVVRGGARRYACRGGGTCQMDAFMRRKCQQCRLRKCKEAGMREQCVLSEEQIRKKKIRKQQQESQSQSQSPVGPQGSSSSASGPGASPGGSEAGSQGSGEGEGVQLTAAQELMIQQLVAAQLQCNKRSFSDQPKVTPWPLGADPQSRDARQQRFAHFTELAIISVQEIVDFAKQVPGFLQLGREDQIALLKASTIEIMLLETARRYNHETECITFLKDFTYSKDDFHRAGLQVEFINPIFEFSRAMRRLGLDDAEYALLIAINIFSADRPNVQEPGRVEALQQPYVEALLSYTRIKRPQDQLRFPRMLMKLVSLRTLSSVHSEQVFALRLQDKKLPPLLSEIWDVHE
hcDAF12 conf – hcDAF-12 agonism, confirmation assay. shares compounds with hcDAF-12 act. HEK293 hcDAF-12 lit1-tk-luc reporter, luminescence; % of Δ7-dafachronic acid response. activation, % at 6.8 µM. hit rate 61% among 3,400. AID 743032;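 active = mean activation across triplicate tests above the threshold derived from the earlier primary screen, cut at about 5.5% in these data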
Each line names hits and unclear results; the compound was inactive in the other large screens (follow-up assays come after a bar, where shown). An excerpt weighted towards active compounds, which were near 4.8% of everything screened.

CCN(CCNC(=O)[C@H]1C=C(OC)C(=O)C[C@H](c2ccccc2)[C@H]1C)C(C)=O	none (no result: DAX1 inh-1)
COc1ccccc1C(=O)N/N=C(\C)CC(=O)Nc1ccc(Cl)cn1	hcDAF-12 act 6.6 | LXRb hcDAF ctr inactive | hcDAF12 conf inactive
O=C(Nc1nc2ccccc2s1)c1cnccn1	DAX1 inh-2 4.0, hgDAF-12 ag 13, hcDAF-12 act 7.5 | LXRb hcDAF ctr inactive | hcDAF12 conf 6.6
CS(=O)(=O)c1cccc(OCCCN2CCC(C(O)(c3ccccc3)c3ccccc3)CC2)c1	none (no result: DAX1 inh-1)
COc1ccc(C(C(=O)N(C)C2CCCC2)N(Cc2ccc(F)cc2)C(=O)c2csc(N3CCOCC3)n2)cc1OC (configuration not stated)	none (no result: DAX1 inh-1)
C[C@@H](N)P(=O)(O)C[C@H](Cc1ccccc1)C(=O)O	none (no result: DAX1 inh-1)
O=C(O)c1ccc(-c2noc(-c3ccccc3Cl)n2)cc1	hcDAF-12 act 8.2 | LXRb hcDAF ctr inactive | hcDAF12 conf 9.9
Cc1cc2nn(-c3ccc(Cl)cc3)nc2cc1N	hcDAF-12 act 9.7, ssDAF-12 act 1.0 | LXRb hcDAF ctr inactive | hcDAF12 conf 13.1
COc1ccc(/C=C2/C(=O)N(Cc3ccccc3)N=C2C)cc1	none
O=C1NCCc2c1[nH]c1ccccc21	none
O=c1cc(-c2ccccc2Cl)oc2cc(O)cc(O)c12	none
O=C(O)Cn1cc(/C=N/Nc2ccc([N+](=O)[O-])cn2)c2ccccc21	DAX1 inh-1 5.4, hcDAF-12 act 7.9, ssDAF-12 act 1.4 | LXRb hcDAF ctr inactive | hcDAF12 conf inactive
CN1CCCN(C(=O)c2cc3c(s2)CCCC3)CC1	none
Cc1ccc(OCn2c(=O)sc3ccccc32)cc1	none (no result: SMARCA2 act, DAX1 inh-2, hgDAF-12 ag, hcDAF-12 act, ssDAF-12 act)
Nc1nnc(-c2cccc(F)c2)s1	none
C[C@@H](CO)N(Cc1cn(Cc2ccccc2)nn1)S(=O)(=O)c1ccccc1Br	none (no result: DAX1 inh-1)
CCCCCCCCN1C(=O)[C@@H](CC(=O)N2CCOCC2)C[C@@]2(C(=O)OC)C1=C[C@H](C(C)(C)C)O[C@@H]2C	none (no result: DAX1 inh-1)
O=C(NC(=S)Nc1nc2c(s1)CSc1ccccc1-2)c1ccccc1	hcDAF-12 act 7.1 | LXRb hcDAF ctr inactive | hcDAF12 conf 7.6
CN(CCc1ccccc1)C(=O)c1ccc2c(c1)ncn2C1CCCCC1	none (no result: DAX1 inh-1)
COc1cc(Cc2nc3ccc(S(=O)(=O)N4CCOCC4)cc3[nH]2)cc(OC)c1OC	hcDAF-12 act 8.0 | LXRb hcDAF ctr inactive | hcDAF12 conf inactive
Cn1c2ccccc2c2cc(/C=N/NC(=O)c3cc(O)cc(O)c3)ccc21	none
COCCCNC(=O)C[C@H]1C[C@@]2(C(=O)OC)C(=C[C@H](C3CCCC3)O[C@@H]2C)N(Cc2ccccc2)C1=O	none (no result: DAX1 inh-1)
COc1ccccc1C(=O)N/N=C/c1c[nH]c2ccccc12	hcDAF-12 act 7.0, ssDAF-12 act 1.4 | LXRb hcDAF ctr inactive | hcDAF12 conf 6.3
C=CCOc1cccc(C(=O)/C=C2/C(=O)Nc3ccccc32)c1	none
CN1C(=O)c2cc(NC(=O)C3CCCCC3)ccc2OC[C@H]2O[C@@H](CC(=O)NC3CCCC3)CC[C@H]21	none (no result: DAX1 inh-1)
COc1ccccc1-c1nc(SCc2ccccn2)n[nH]1	DAX1 inh-1 4.9, hcDAF-12 act 6.9 | LXRb hcDAF ctr inactive | hcDAF12 conf 9.0
Cc1cccc(-c2cccc3c4c([nH]c23)[C@@H]2C[C@H](N(C)C(=O)C3CCCCC3)[C@H]([C@H](C)O)CN2CC4)c1	none (no result: DAX1 inh-1)
Cc1ccc(NC(=S)Nc2ccccn2)c(C)c1	hcDAF-12 act 7.2 | LXRb hcDAF ctr inactive | hcDAF12 conf 8.7
C=CCOn1c(=O)c(-c2cc3ccccc3o2)[n+]([O-])c2ccccc21	SMARCA2 act 7.9, hgDAF-12 ag 12, hcDAF-12 act 11, ssDAF-12 act 1.8 | LXRb hcDAF ctr inactive | hcDAF12 conf inactive
O=C(NCc1ccc(Cl)cc1Cl)Nc1ccccc1	hcDAF-12 act 7.4 | LXRb hcDAF ctr inactive | hcDAF12 conf inactive
O=C(Nc1ccccc1)Nc1cccc(Cl)c1Cl	hcDAF-12 act 7.3 | LXRb hcDAF ctr inactive | hcDAF12 conf inactive
